These results are taken from PubChem BioAssay AID748 (Sanford-Burnham Center for Chemical Genomics, 2007).

SMILES strings stand for the structures. The whole screen tested about 96,000 compounds, of which about 100 (0.1%) were called active.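 The calls were made as follows: active = displacement above 50% at 20 µM plus a fluorescence interference ratio under 1.5; inactive = the rest.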 The entries come from a sample that favours actives as a whole. Potency and affinity values are given separately.

The test deals with Bcl-2-like protein 10 (Homo sapiens) (UniProt Q9HD36). Briefly: displacers of TR3 peptide from Bcl-B, primary screen, selectivity assay for Bfl-1 inhibitor project, biochemical, fluorescence polarization, FITC-TR3 peptide (AID 748).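 Also: plate controls were wells without compound for no effect and wells lacking Bcl-B protein for full effect.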 The conditions noted are these: FP displacement of FITC-TR3 peptide from Bcl-B; at 20 µM; active compounds read high.
Regarding `ClC1=CCC2CN(CCN3CCCCC3)CC2C1` (stereo not given), the displacement is 67.7% (active). Under `CCC(=NCC1CCCO1)c1c(O)n(-c2ccc(Cl)cc2)c(=O)[nH]c1=O` (stereo not given) stands -1.5% (inactive). Under `O=C1OCCN1P(=O)(c1ccccc1)c1ccccc1` stands -1.2% (inactive). As to `COc1ccc(C(=O)C2(C)N(O)C(C)C(c3cccs3)=[N+]2[O-])cc1` (stereo not given), the displacement was -5.6% (inactive). For `O=c1cccc2n1CC1CC2CN(C(c2ccccc2)c2sc3ncnn3c2O)C1` (stereo not given), the displacement was -0.3% (inactive).
